This is one part of a sample in which hits are shown more often than they occur.
Lassa entry inh: inhibitors of Lassa virus binding or cell entry; Lassa virus pseudotype entry inhibition, cell reporter; Potency, µM (doses to about 37.9 µM), without a hit: at the top dose activity change, negative = inhibition, most hits filed as inhibitors; 300,000 tested, 1.2% active; calls by dose curve; tested in HEK293 cells; further: potency means the concentration at half of the fitted maximal effect; on the % scale 0 is the no-effect control and ±100 the full control effect; nearly all actives have a fitted effect of over 50% in size
Marburg entry inh: Marburg virus entry inhibition. Marburg virus pseudotyped entry inhibition, cell reporter. Potency, µM (series often up to 37.8 µM), for the others: top-dose activity change, negative = inhibition, usual class: inhibitors. 300,000 tested, 1.8% active. AID 540276; calls by dose curve; tested in HEK293 cells; further: potency means the concentration at half of the fitted maximal effect; on the % scale 0 is the no-effect control and ±100 the full control effect
Shiga inhibitor: Shiga toxin inhibition. Vero cells, Shiga toxin protein synthesis inhibition reporter. inhibition, % at 38.7 µM. 290,000 tested, 9.2% active. AID 2315; in the data active means inhibition mostly above about 28%, no sharp cut-off; inactive means mostly below about 43%; further: 0% is about no effect
Vaccinia mCherry: inhibitors of vaccinia virus infection (mCherry reporter signal); Vaccinia virus mCherry reporter infection, fluorescence; 310,000 tested, 0.63% active; Potency, µM (series often up to 36.5 µM), inactives show at the top dose activity change, negative = inhibition, usual class: inhibitors; calls by dose curve; tested in A549 cells; further: potency means the concentration at half of the fitted maximal effect; on the % scale 0 is the no-effect control and ±100 the full control effect; nearly all actives have a fitted effect of over 35% in size
Cycloheximide cs: counter-screen hit for Shiga toxin inhibitors, cycloheximide. 300,000 tested, 12% active. max response, %. AID 2314. cell reporter, cycloheximide protein synthesis inhibition counterscreen; in the data active means max response mostly above about 13%, no sharp cut-off; inactive means mostly below about 14%; further: read at 38.3 µM for the half of the compounds with a filed dose; 0% is about no effect
Vaccinia Venus: inhibitors of vaccinia virus (Venus reporter) | Vaccinia virus Venus reporter expression, fluorescence | Potency, µM (highest dose often 36.5 µM), for the others: top-dose activity change, negative = inhibition, actives largely listed as inhibitors | 330,000 tested, 0.46% active; calls by dose curve; tested in A549 cells; further: potency means the concentration at half of the fitted maximal effect; on the % scale 0 is the no-effect control and ±100 the full control effect; nearly all actives have a fitted effect of over 30% in size
* = called active by the depositor; i = inactive; ? = inconclusive; nt = no result shown; + = active, no number; [ ] = dose if it differs, or a comment.

SMILES	Lassa entry inh	Marburg entry inh	Shiga inhibitor	Vaccinia mCherry	Cycloheximide cs	Vaccinia Venus
Cc1ccc(/C=N/Nc2ccc3c(C(F)(F)F)cc(C(F)(F)F)nc3n2)cc1	-0.6%	1.3%[46.1 µM]	-13.5	nt	-1.3	0.4%
CCCCc1cc(O)c(CCCC)c(O)c1	?	-5.6%[46.1 µM]	39.5*	nt	39.2*	?
Cc1ccc(C(C)(C)NC(=O)C2CCC(=O)N(C3CCCCCC3)C2)cc1 (stereo not drawn)	7.7%[46.1 µM]	10.5%[46.1 µM]	86.3*	-0.7%	42.0*	-18.5%
O=c1[nH]c2cc(Cl)c(O)cc2o1	nt	nt	10.0	nt	-1.3	nt
COc1ccc2nc(SCc3nc(N)nc(Nc4ccccc4)n3)[nH]c2c1	-4.9%	?	31.5	?	16.3	-21.6%
CCCCCCNC(=O)c1c[nH]c2ccc(S(=O)(=O)N(C)c3ccc(C(C)C)cc3)cc2c1=O	-7.1%[46.1 µM]	nt	nt	-13.4%	nt	-10.1%
CCOC(=O)NN=C1C[C@@H](O)[C@@H](O)[C@@H]2[C@H]3C(=O)N(C4CCCCC4)C(=O)[C@@H]3CC[C@H]12	?	19.7%[14.2 µM]	nt	nt	nt	nt
O=C(Nc1ccc(F)cc1)C(c1cccc(F)c1)N1CCN(c2cccc(C(F)(F)F)n2)CC1 (stereo not drawn)	nt	nt	nt	-8.2%	nt	-22.6%
O/N=C/c1cn(-c2ccccc2)nc1-c1ccccc1	11.9%[46.1 µM]	?	12.5	-1.3%	13.8*	?
CN(Cc1ccccc1)C(=O)COC(=O)c1ccc(Cl)cc1N	1.5%	?	46.5	-17.2%	28.7*	-11.9%
Cc1cc(C(=O)NCc2ccccc2F)cs1	0.7%	-7.4%	33.8	nt	16.1*	nt
Cc1cc(C)c2ccc(N)nc2c1O	?	?	-6.3	12.6µM*	-1.1	?
O=C(NCc1ccco1)c1ccc2c(=O)n(Cc3ccco3)c(SCC(=O)N3CCCC3)nc2c1	10.4%	?	38.9*	nt	32.7*	nt
Cc1cccc(NC(=O)C2COc3ccccc3O2)c1 (stereo not drawn)	nt	nt	72.1*	nt	42.9*	nt
Cc1ccc(/C=C2/NC(=O)N(c3ccccc3)C2=O)o1	19.9%	2.6%	90.1*	nt	31.8*	nt
O=C(CC1CCCCC1)NCc1nc(-c2ccccc2)no1	nt	nt	14.7	nt	-3.3	nt
Cc1ccc(NC(=O)C2CCN(C(=O)NC3CCCCC3)CC2)cc1Cl	4.7%	-5.6%[46.1 µM]	13.9	i	-2.3	?
Clc1ccc(-c2cn3ccccc3n2)cc1	nt	nt	40.5*	nt	37.2*	nt
Cn1c(SCC(=O)c2ccccc2)nnc1-c1ccco1	16.2%	11.8%	62.6*	-24.2%	41.4*	-18.2%
C=CCSc1nc2c(cnn2-c2ccccc2)c(=O)n1N	?	?	62.8*	-1.3%	53.3*	-12.3%
COc1ccc(CCNC(=O)c2c(N)n(CCN3CCOCC3)c3nc4ccccc4nc23)cc1OC	18.3µM*	?	-2.9	?	-4.7	?
CC(C)(C)SCCNC(=O)c1ccc(CN2CCc3ccccc3C2)cc1	-24.4%	-18.3%	53.5*	-16.0%	44.0*	-12.9%
C=C(C)C1COc2cc3oc(=O)ccc3cc2O1 (stereo not drawn)	nt	nt	nt	i	nt	-29.8%
c1ccc(OCCOc2cccc3cccnc23)cc1	-0.7%	0.3%	68.3*	-21.8%	33.2*	-22.0%
CS(=O)(=O)Nc1ccc(C(=O)NCCSCc2ccccc2)cc1	10.5%[46.1 µM]	-2.9%[46.1 µM]	-8.4	i	-0.6	-17.7%
SMILES	Lassa entry inh	Marburg entry inh	Shiga inhibitor	Vaccinia mCherry	Cycloheximide cs	Vaccinia Venus
CCOc1ccc(NC(=O)c2ccc3c(c2)nnn3C2CCCC2)cc1	-1.5%[46.1 µM]	nt	nt	-5.2%	nt	1.7%
Cc1ccnc(NC(=S)NC(=O)c2cccs2)c1	?	?	159.7*	-27.6%	77.7*	-23.4%
N#Cc1c(/N=C/c2ccco2)sc2c1CCCCC2	-9.2%	12.2%	124.9	nt	34.9*	nt
CCOc1ccccc1N(C)C(=O)c1sc2ncn(CC(=O)N3CCCCC3C)c(=O)c2c1C (stereo not drawn)	-1.2%[46.1 µM]	24.7%[46.1 µM]	-7.1	-22.5%	-2.4	-13.9%
O=C(Cn1c(=O)nc(-c2ccccc2)c2ccccc21)NCCc1ccc(Cl)cc1	-7.6%[46.1 µM]	nt	nt	-27.0%	nt	-14.9%
O=C(N/N=C/c1ccccc1[N+](=O)[O-])c1ccc2c(c1)OCCO2	1.41µM*	2.51µM*	61.0*	?	32.7*	-18.5%
C/C(Cn1nc([N+](=O)[O-])cc1C)=N\NC(=O)c1cccc(Br)c1	10.7%	10.8%	21.7	nt	30.9*	-22.0%
O=C1[C@H]2[C@@H](c3ccc(F)cc3)N3C(=O)N(c4ccc(Br)cc4)C(=O)[C@@]3(Cc3ccc(Cl)cc3)[C@H]2C(=O)N1C1CCCCC1	nt	nt	7.6	-16.3%	-1.9	-22.9%
O=S(=O)(/C=C/c1ccccc1)N1CCOCC1	nt	nt	-2.9	nt	-1.2	nt
O=C(/C=C/c1ccccc1Cl)N(Cc1ccc(Cl)cc1)C1CCS(=O)(=O)C1 (stereo not drawn)	?	?	-4.9	i	4.0	-21.2%
CCOc1cc(C=O)ccc1OCC(=O)N1CCCC1	nt	nt	5.9	-0.1%	-3.4	-9.5%
Cc1ccc(-n2nc(CO)c(C(=O)NCCCCc3ccccc3)n2)cc1	18.4%[46.1 µM]	?	nt	-11.6%	nt	-9.2%
Cc1cc(-c2csc(Nc3ccccn3)n2)ccc1F	?	?	115.9*	-0.3%	42.4*	-19.5%
COc1ccc(C2CC(O)(c3ccccc3)Oc3cc(C)c(Cl)c(C)c32)cc1 (stereo not drawn)	nt	nt	-2.9	nt	-3.3	nt
Cc1ccc(CNC(=O)c2ccc(N(C)C)cc2)cc1	nt	nt	60.5*	nt	22.7*	nt
O=C(NNC(=S)NCc1ccc(Cl)cc1)c1ccc(Br)o1	15.5%	2.8%	31.6	nt	8.8	nt
COC(=O)c1cccc(NC(=O)c2onc3c2CCCC3)c1	?	9.2µM*	+	-2.3%	99.1*	-10.5%
c1cncc(-c2noc(CC3CCCCC3)n2)c1	4.0%	2.8%[46.1 µM]	54.5*	-7.4%	41.1*	0.3%
Cc1cc2oc(=O)sc2cc1NS(=O)(=O)c1ccccc1	11.2µM*	-0.7%[46.1 µM]	-11.6	?	-5.0	-8.6%
Cc1ccc(N(CN2C(=O)[C@H]3CC=CC[C@@H]3C2=O)C(=O)c2ccco2)cc1Cl	nt	-20.5%	nt	nt	nt	nt
N#Cc1nc(-c2ccccc2Cl)oc1NCC1CCCO1 (stereo not drawn)	nt	nt	90.6*	-33.5%	16.3	-29.8%
COc1ccc(-n2cnnc2SCC(=O)N2CCN(c3ccccc3)CC2)cc1	-11.7%	0.7%	-7.7	nt	5.8	-17.2%
O=C(Nc1ccccc1)Nc1nc(-c2ccc(F)c(F)c2)cs1	0.1%	-8.4%	5.8	-11.9%	6.1	-15.0%
O=C(Nc1ccc2c(c1)OCO2)c1nn(-c2ccccc2)c(=O)c2ccccc12	?	-7.8%	-8.4	nt	-4.2	nt
CCCC(=O)OCC(=O)c1[nH]c(C)c(C(C)=O)c1C	?	1.1%	49.3	-0.1%	35.3*	1.2%
Cc1cc(NC(=O)N2CCC(CN3CCOCC3)CC2)ccc1Br	?	nt	nt	-13.2%	nt	-20.5%
O=C(c1cnn2c1NC(c1ccc(Br)cc1)CC2C(F)(F)F)N1CCN(C23CC4CC(CC(C4)C2)C3)CC1 (stereo not drawn)	1.8%	16.4µM*	-2.8	nt	-3.7	nt
CCCCCCC[n+]1ccc(/C=C/c2c(C)[nH]c3ccccc23)c2ccccc21	nt	nt	nt	i	nt	i
Cc1ccc(-c2nc3cccnc3s2)cc1NS(=O)(=O)c1ccc2c(c1)OCCO2	nt	nt	19.1*	3.2%	39.9*	3.7%
